Source: PubChem BioAssay
Activity calls are given as the source filed them.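 How the source made its calls, unless noted: active means mean z-score across replicates of 1.96 or higher in either the MELAS or the Rieske mutant cell line; inactive means the rest.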

Tests used:
[1] = viability loss with induced miR-34 in A549 – imaging, A549 dox-inducible miR-34, nuclei and caspase counts, primary screen (AID 1347080;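 active means compounds whose cell count with miR-34 switched on is under 0.7 times the count with it off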); conditions: A549 miR-34 inducible, Hoechst nuclei count, 48 h
[2] = MELAS cybrid and Rieske KO viability enhancers – cell-based, MELAS cybrids, Rieske KO mouse fibroblasts, CellTiter-Glo, primary screen (AID 1508586); conditions: low glucose;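 further: z relative to plate mean and SD of compound and empty wells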
[3] = stronger effect = lower value, cell number ratio, induced over uninduced
[4] = measured here: relative caspase fold change +Dox/-Dox
[5] = measured here: total cells with miR-34 induction, stronger effect = lower value
[6] = measured here: total cells without miR-34 induction
[7] = MELAS cybrid survival, CellTiter-Glo 48 h, stronger effect = higher value
[8] = Rieske KO mouse fibroblast survival, CellTiter-Glo 72 h
Further: test concentration not given here.

Row | SMILES | fold change [1, 3] | fold change [1, 4] | cell count [1, 5] | cell count [1, 6] | z-score [2, 7] | z-score [2, 8]
1 | CC1CC[C@H]2C(C)C(O)O[C@H]3O[C@@]4(C)CC[C@@H]1[C@]32OO4 (some centres not stated) | 0.953 (inactive) | 0.983 | 4540 | 4770 | -0.379 (inactive) | 0.102
2 | COCCCOc1cc(CC(CC(N)C(O)CC(C(=O)NCC(C)(C)C(N)=O)C(C)C)C(C)C)ccc1OC (configuration not stated) | 0.942 (inactive) | 0.734 | 7600 | 8060 | 0.18 (inactive) | -0.179
3 | C[C@]12CC[C@H]3c4ccc(O)cc4CC[C@H]3[C@@H]1CCC2OC(=O)CCC1CCCC1 (some centres not stated) | 0.984 (inactive) | 0.876 | 8050 | 8180 | -0.17 (inactive) | -0.155
4 | CCC(C)C(NC(=O)C(CCC(=O)O)NC(=O)C(CC(C)C)NC(=O)C1CN=C(C(N)C(C)C)S1)C(=O)NC1CCCCNC(=O)C(CC(N)=O)NC(=O)C(CC(=O)O)NC(=O)C(Cc2cnc[nH]2)NC(=O)C(Cc2ccccc2)NC(=O)C(C(C)CC)NC(=O)C(CCCN)NC1=O (configuration not stated) | 1.05 (inactive) | 0.927 | 7610 | 7240 | -0.25 (inactive) | -0.261
5 | O=C(c1ccccc1)c1ccc2nc(NC(=O)c3csc(C4CCN(c5ncnc6ccsc56)CC4)n3)[nH]c2c1 | 1.1 (inactive) | 0.341 | 2690 | 2460 | -0.654 (inactive) | -0.043
6 | O=C(c1cccc(Cl)c1F)N1CCN(Cc2cccc(Nc3nccs3)n2)CC1 | 0.822 (inactive) | 4.5 | 2250 | 2740 | -0.421 (inactive) | -0.143
7 | CC1(C)S[C@@H]2C(NC(=O)Cc3ccccc3)C(=O)N2C1C(=O)O (some centres not stated) | 0.875 (inactive) | 0.906 | 7910 | 9040 | 0.0178 (inactive) | -0.226
8 | COc1cc(-c2cc(-c3cccc(O)c3)cnc2N)cc(OC)c1OC | 0.804 (inactive) | 0.388 | 5380 | 6700 | -0.34 (inactive) | -0.00175
9 | NCc1c[nH]c(=S)n1C1CCc2c(F)cc(F)cc2C1 (configuration not stated) | 0.817 (inactive) | 2.13 | 7940 | 9720 | -0.197 (inactive) | -0.149
10 | Cc1ccc(Cl)cc1N(CC(=O)Nc1c(F)cccc1F)S(C)(=O)=O | 0.888 (inactive) | 0.518 | 8090 | 9110 | -0.403 (inactive) | 0.642
11 | CC1(C)OC2C[C@H]3[C@@H]4CCC5=CC(=O)C=C[C@]5(C)[C@]4(F)C(O)C[C@]3(C)[C@@]2(C(=O)CO)O1 (some centres not stated) | 0.812 (inactive) | 1.01 | 5100 | 6270 | -0.349 (inactive) | -0.501
12 | O=C(C=Cn1cnc(-c2cc(C(F)(F)F)cc(C(F)(F)F)c2)n1)NNc1cnccn1 | 1.07 (inactive) | 0.543 | 2320 | 2170 | -0.213 (inactive) | -7.28
13 | COc1cc(-c2ncn(C=CC(=O)OC(C)C)n2)cc(C(F)(F)F)c1 | 0.884 (inactive) | 0.634 | 2040 | 2310 | -0.00249 (inactive) | -7.09
14 | CC1CC[C@]2(C(=O)O)CC[C@]3(C)C(=CC[C@H]4[C@@]5(C)CC(O)C(O)[C@@](C)(CO)[C@@H]5CC[C@]43C)[C@H]2C1C (some centres not stated) | 0.88 (inactive) | 0.855 | 8330 | 9460 | -0.312 (inactive) | 0.68
15 | CNc1nc(Nc2cn(C(C)(C)C#N)nc2C)ncc1C(F)(F)F | 0.858 (inactive) | 0.457 | 7920 | 9230 | -0.302 (inactive) | 0.79
16 | C[C@]12C=CC(=O)N[C@@H]1CC[C@@H]1[C@H]2CC[C@]2(C)C(C(=O)Nc3cc(C(F)(F)F)ccc3C(F)(F)F)CC[C@@H]12 (some centres not stated) | 0.962 (inactive) | 0.927 | 6640 | 6910 | -0.568 (inactive) | 0.0125
17 | O=C(C=Cc1ccc(O)c(O)c1)OC1C[C@@](O)(C(=O)O)CC(O)C1O (some centres not stated) | 0.936 (inactive) | 0.802 | 8020 | 8570 | -0.38 (inactive) | -0.0852
18 | O=C(O)C1=COC(OC2OC(CO)C(O)C(O)C2O)[C@@H]2C(CO)=CC[C@H]12 (some centres not stated) | 0.954 (inactive) | 1.02 | 9820 | 10300 | -0.392 (inactive) | 0.447
19 | NC(Cc1cc(I)c(Oc2cc(I)c(O)c(I)c2)c(I)c1)C(=O)O (configuration not stated) | 0.891 (inactive) | 1.04 | 8130 | 9130 | -0.238 (inactive) | -1.06
20 | O=C(NCc1cccc(O)c1)Nc1nc(-c2ccncc2)cs1 | 0.899 (inactive) | 0.419 | 2990 | 3330 | 0.152 (inactive) | -1.61
21 | c1ccc(NCc2ccc(CNc3ccccn3)cc2)nc1 | 0.944 (inactive) | 0.525 | 7360 | 7790 | -0.161 (inactive) | -0.0229
22 | Cc1cccc(C)c1OCC(=O)NC(Cc1ccccc1)C(O)CC(Cc1ccccc1)NC(=O)C(C(C)C)N1CCCNC1=O (configuration not stated) | 1 (inactive) | 0.797 | 6290 | 6270 | -0.513 (inactive) | 0.0231
